Source: PubChem (National Center for Advancing Translational Sciences (NCATS))
Most compounds without a hit are left out; they make up all but 4.8% or so of the library.
ATXN2 expr inh – reduces ATXN2 reporter expression in HEK-293 cells; AID 1745845; actives 0.72% (n = 360,000); Potency, µM (titrated, usually from 57 µM), for inactives: at the top dose activity change, negative = inhibition, hits mostly inhibitors; HEK-293 ATXN2-luciferase reporter, luminescence, 24 h; further: potency means the concentration at half of the fitted maximal effect; on the % scale 0 is the no-effect control and ±100 the full control effect; nearly all actives have a fitted effect of over 55% in size
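ATXN2-luciferase reporter cells (luciferase flanked by upstream and downstream ATXN2 gene portions) were treated 24 h at 37 °C with compounds at up to 57 uM. SteadyGlo luminescence gave expression; GF-AFC fluorescence gave viability.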
HepG2 viability – HepG2 cytotoxicity, counter-screen for TGF-b inhibitors | HepG2 CAGA-GFP viability, ATP luminescence, 18 h | Potency, µM (highest dose often 46.1 µM), inactives show at the top dose activity change, negative = cytotoxicity, most hits filed as cytotoxic | actives 0.76% (n = 410,000) | AID 588856; further: potency means the concentration at half of the fitted maximal effect
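HepG2 CAGA-GFP cells (1000/well, DMEM with 1% FBS) received compound, then TGF-beta at 500 pg/mL final, and were incubated 18 hours at 37 degrees C. Viability was read by CellTiter-Glo luminescence. Media-only wells were set as complete cell-killing and DMSO as no toxicity.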
ATXN viability – viability counter-screen for ATXN expression inhibitors; Potency, µM (highest dose often 56.7 µM), most hits filed as cytotoxic; actives 0.49% (n = 400,000); S2 cells (HEK-293 line with an ATXN2-luciferase reporter) viability, CellTiter-Fluor protease fluorescence, 24 h; further: potency means the concentration at half of the fitted maximal effect; nearly all actives have a fitted effect of over 40% in size
D3 ag – agonists of human D3 dopamine receptor; P35462; max activation, %; D3R DiscoveRx beta-arrestin cells, luminescence, 90 min; actives 0.58% (n = 410,000); in the data active means max activation above about 30%; further: 0% is about no effect
Target sequence (P35462 whole entry, looked up): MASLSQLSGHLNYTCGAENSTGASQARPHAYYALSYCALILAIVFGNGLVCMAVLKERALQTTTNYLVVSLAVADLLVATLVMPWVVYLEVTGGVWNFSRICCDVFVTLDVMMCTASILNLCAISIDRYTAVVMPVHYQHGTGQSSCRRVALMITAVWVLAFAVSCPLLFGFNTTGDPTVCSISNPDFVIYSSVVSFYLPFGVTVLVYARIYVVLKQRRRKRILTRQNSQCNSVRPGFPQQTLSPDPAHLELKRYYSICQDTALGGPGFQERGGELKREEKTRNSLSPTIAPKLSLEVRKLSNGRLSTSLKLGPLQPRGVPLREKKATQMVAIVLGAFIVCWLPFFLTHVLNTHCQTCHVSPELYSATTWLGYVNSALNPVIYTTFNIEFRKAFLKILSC
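Agonist-mode cell screen: cells plated at 1500/well and incubated overnight at 37 °C, then exposed to library compounds for 90 min at 37 °C. Detection reagent was added for 30–60 min at room temperature, and luminescence was read.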
TGFb SMAD3 inh – TGF-b pathway inhibition | HepG2 CAGA-GFP TGF-b/SMAD3 reporter, GFP fluorescence, 18 h; TGF-beta stimulated, 500 pg/mL final | Potency, µM (titrated, usually from 46.1 µM), inactives show top-dose activity, negative = inhibition, hits mostly inhibitors | actives 1.2% (n = 410,000) | AID 588855; further: potency means the concentration at half of the fitted maximal effect; on the % scale 0 is the no-effect control and ±100 the full control effect; nearly all actives have a fitted effect of over 65% in size
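Using HEPG2 CAGA-GFP reporter cells at 1000 cells/well, we pinned test compounds, stimulated with recombinant TGF-beta (500 pg/mL final) and measured total well GFP after 18 h.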
D3 antag – D3 dopamine receptor (human) antagonism | AID 652054 | D3R cells, DiscoveRx beta-arrestin luminescence, antagonist mode; stronger effect = lower value | P35462 | max response, negative = inhibition, % | actives 2.5% (n = 360,000); in the data active means max response below about -50%; inconclusive means no clear call, values can overlap the other calls; further: on the % scale 0 is the no-effect control and ±100 the full control effect
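Cells plated overnight at 1500 cells/well, then exposed to library compounds with dopamine controls for 90 minutes at 37 degrees C. DiscoveRx reagent added for 30–60 minutes at room temperature; luminescence read, quantitative HTS format.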
Active calls of the source: *; i = inactive; ? = inconclusive; . = not tested or not shown; ! = a repeat was not active. Unless noted, the call rests on the fitted dose curve; in most records, active means well fitted curve in the direction sought with a large enough effect; inconclusive means small, poorly fitted or top-dose-only effect, or another doubt; inactive means no such curve, though single readings can be large; an effect the other way counts as inactive or inconclusive.

SMILES | ATXN2 expr inh | HepG2 viability | ATXN viability | D3 ag | TGFb SMAD3 inh | D3 antag
Cc1ccc(S(=O)(=O)N2CCN(CC(O)COc3ccccc3)CC2)cc1 (configuration not stated) | -12.7% | 5.8% | i | -9.2 | -3.1% | -7.1
COc1ccc(C(=O)NC2CCN(S(=O)(=O)Cc3ccccc3)CC2)c(OC)c1 | -9.4% | -1.9% | i | 8.5 | -4.3% | -12.1
COc1ccc(CN2C3CCC2CC(NC(=O)c2cccc(F)c2)C3)cc1 (configuration not stated) | -10.2% | -1.0% | ? | -15.1 | 12.9% | -86.4*
CC(C)(CC(=O)NCc1ccc(Cl)cc1Cl)CC1=NS(=O)(=O)c2ccccc2N1 | 25.1µM* | -51.0% | i | 1.2 | ? | .
CCOC(=O)C1(CCOC)CCN(C/C=C/c2ccccc2OC)CC1 | -16.4% | -54.8% | ? | -15.0 | ? | -71.2*
O=c1c(C=Nc2ccc(Oc3ccccc3)cc2)c[nH]n1-c1cccc(Cl)n1 | ? | 10.5% | ? | 0.6 | -1.6% | -56.1*
OC(COc1ccccc1F)CN1CCC(Cc2ccccc2)CC1 (configuration not stated) | -30.6% | -37.4% | i | -25.1 | -16.2% | -81.4*
CCc1c(C)c(C#N)c2nc3ccccc3n2c1NC | 7.7% | -2.4% | i | -3.2 | 35.1% | 2.8
COc1cc(/C=N/NC(N)=S)cc(Br)c1OCc1ccccc1F | ? | -50.9% | i | -6.6 | ? | -50.8*
CC1OC(CC(=O)O)CC2=C1C(=O)c1c(O)cccc1C2=O (configuration not stated) | 1.19µM* | 0.501µM* | 0.947µM* | -23.2 | ? | -94.0*
Cc1cc(N2CCN(c3ccccc3Cl)CC2)n2cc(-c3ccccc3)nc2n1 | ? | -49.3% | ? | 1.6 | ? | -20.2
CC1CCN(CC(O)COC2CCC(C(C)(C)C)CC2)CC1 (configuration not stated) | -4.4% | -32.6% | i | -16.0 | 10.0% | -55.6*
Cc1ccc(C)c(NC(=O)CSc2nnc(CNC(=O)c3ccccc3)n2-c2ccccc2)c1 | -5.0% | -4.3% | i | -4.7 | -13.4% | .
C=CC[C@@H](CC(=O)N(CCO)Cc1ccccc1)C(=O)N[C@@H](COC(=O)[C@@H](CC=C)Cc1ccc(F)cc1)Cc1c[nH]c2ccccc12 | -8.8% | -17.5% | ? | -10.6 | ? | 37.9
Cc1ccc(-c2noc(CCC(=O)NCCN3CCN(Cc4ccccc4)CC3)n2)cc1 | -23.8% | 1.26µM* | i | -8.4 | 22.5% | -25.8
Cc1ccc(C(C)C)c(OCCCN2CCc3ccccc3C2)c1 | . | -46.8% | ? | -20.3 | ? | -84.8*
CCOC(=O)c1cc(-c2ccccc2)n(CCCC(=O)Nc2cccc(Cl)c2C)c1C | . | -56.4% | . | -21.3 | 11.2µM* | .
CCN(CC)C(=O)[C@H]1CC(CC(=O)NC/C=C(\C)CCC=C(C)C)C(=O)N2CCc3c([nH]c4ccc(OC)cc34)[C@]12C (some centres not stated) | ? | -94.5% | 25.1µM* | -10.0 | 11.2µM* | -23.2
COc1ccc(Cn2cc(S(=O)(=O)c3ccc(C)cc3)c(=O)c3cc(F)ccc32)cc1 | 8.1% | 9.5% | i | 3.3 | 9.5% | .
Cc1ccc(C)c2c1NC(C(=O)O)C1CC=CC21 (configuration not stated) | . | -3.2% | . | . | -15.8% | .
CCOC(=O)c1c(-c2ccc(C)cc2)csc1NC(=O)CCN1CC(C)OC(C)C1 (configuration not stated) | -23.6% | 20µM* | i | -2.5 | ? | -0.6
CSc1cccc(Nc2cc(C(=O)NCCc3ccc(Cl)cc3)c3ccccc3n2)c1 | ? | -33.3% | i | -7.8 | 10µM* | .
